The results in this text go back to PubChem BioAssay.

SMILES strings stand for the structures. Results filed as inconclusive are left out. Active and inactive are the calls of the source. Unless noted, how the calls were made is not given here.

Assay [1] can be described thus: growth inhibition of DIPG glioma cells, dose response, cell-based, SU-DIPG-XIII, MIPE5.0, CellTiter-Glo, qHTS (AID 1347064; cut-off not given, nearly all actives have AC50 up to about 23 µM). The settings on record: SU-DIPG-XIII viability, CellTiter-Glo ATP luminescence. On the technique in general: ATP-based viability assays read luminescence as a measure of living cells.
The nature of assay [2]: JHH-DIPG-1 glioma cell viability, MIPE5.0 library, CellTiter-Glo luminescence, qHTS (AID 1347067; cut-off not given, nearly all actives have AC50 up to about 26 µM;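 further: cells exposed to compound for 48 hours before readout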). The settings on record: JHH-DIPG-1 glioma viability, CellTiter-Glo ATP luminescence.
Assay [3] is described as follows: SU-DIPG-XXV glioma cell viability, MIPE5.0 library, qHTS (AID 1347068; cut-off not given, nearly all actives have IC50 up to about 30 µM). (In general: Quantitative high-throughput screening tests each substance at several concentrations.)
The nature of assay [4]: growth inhibition of DIPG glioma cells, dose response, cell-based, SU-DIPG-XIII, MIPE4.0, CellTiter-Glo, qHTS (AID 1347061; cut-off not given, nearly all actives have AC50 up to about 37 µM;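 further: cells exposed to compound for 48 hours before readout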). The settings on record: SU-DIPG-XIII viability, CellTiter-Glo ATP luminescence.
Assay [5] in a line: viability loss in pontine glioma line – cell-based, SU-DIPG-XXV, MIPE5.0, CellTiter-Glo, qHTS, dose response (AID 1347065; cut-off not given, nearly all actives have AC50 up to about 26 µM;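 further: cells exposed to compound for 48 hours before ATP readout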). The settings on record: CellTiter-Glo ATP luminescence.
Assay [6] is described as follows: modifiers of HSF1 nuclear foci, imaging, Selleck Cancer Library (AID 1347162; in the data active means plate-normalised HSF1 focus index below about 0.46). Conditions: human cells, at 10 µM; SSMD: measured here: HSF1 foci SSMD mean; cell count: measured here: cell number; plate-normalised HSF1 focus index: stronger effect = lower value.
A short description of assay [7]: circadian clock period modulators, cell-based, LOPAC library, luminescence reporter (AID 2774).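 Further: values are relative to mean of DMSO wells on each plate.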 Conditions: circadian reporter cells, at 7 µM, actives lie on both sides.
The nature of assay [8]: hESC survival regulators, cell-based (AID 493140).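 Further: cells exposed to compounds for four days before counting.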 Conditions: human embryonic stem cell survival screen; stronger effect = higher value.

`Cc1ccc(-c2ncc(Cl)cc2-c2ccc(S(C)(=O)=O)cc2)cn1`: the result in assay [1], in assay [2] and in assay [3] was inactive.
For `C=CCc1cc(OC)c(O)c(C(=O)NCCO)c1`, in assay [4], the outcome was inactive.
Regarding `C[C@]12CC[C@@H]3c4ccc(O)cc4C[C@@H](CCCCCCCCCS(=O)CCCC(F)(F)C(F)(F)F)[C@H]3[C@@H]1CC[C@@H]2O` (stereo partly specified), the call in assay [4], in assay [5], in assay [2] and in assay [3] was inactive. Also, the SSMD in assay [6] is 2.09. The molecule also returned a cell count in assay [6] of 7000. Also, the plate-normalised HSF1 focus index in assay [6] was 1.13 (inactive).
For `Cc1c(C(=O)NN2CCCCC2)nn(-c2ccc(Cl)cc2Cl)c1-c1ccc(Cl)cc1`, the AC50 is 20.9 µM (active) in assay [4] and 18.6 µM (active) in assay [2]. Further, the outcome in assay [3] was inactive.
As to `O=C(O)c1nc(=O)[nH]c(=O)[nH]1`, the result in assay [1], in assay [5], in assay [2] and in assay [3] was inactive.
Consider `C#Cc1cccc(Nc2ncnc3cc(OCCOC)c(OCCOC)cc23)c1`, for which the concentration at half-maximal activity (AC50) in assay [5] is 7.42 µM (active). In assay [6], the SSMD came out at 2.72, the cell count worked out at 6730 and the plate-normalised HSF1 focus index is 1.14 (inactive).
Take `CCCCC(CC)COC(=O)C(C#N)=C(c1ccccc1)c1ccccc1` (stereo unspecified): the outcome in assay [3] was inactive.
With `O=C(O)c1cccc(-c2noc(-c3ccccc3F)n2)c1`, the call in assay [4] and in assay [3] was inactive.
With `CCC(=O)c1ccc2c(c1)N(CCCN(C)C)c1ccccc1S2`, the period change in assay [7] is -0.02 h (inactive).
In the case of `CC(=O)Oc1cc(C(F)(F)F)ccc1C(=O)O`, in assay [8], the survival is 9.25 (inactive).
For the molecule `Cc1nc2c([nH]1)c(=O)n(C)c(=O)n2Cc1ccco1`, in assay [7], the period change is 0.08 h (inactive).
As for `Nc1cccc2c1CN(C1CCC(=O)NC1=O)C2=O` (stereo unspecified), in assay [6], the SSMD came to 2.07, the cell count was determined as 6670 and the plate-normalised HSF1 focus index is 1.11 (inactive).
On to `N[C@@H](CC(=O)O)C(=O)O`, for which, in assay [7], the period change was 0.065 h (inactive).
Same read-out and setting: then `CCNC(=O)N1CCN(CCCC(c2ccc(F)cc2)c2ccc(F)cc2)CC1`, with -0.05 h (inactive); and `Nc1cc(=O)[nH]c(N)n1`, with -0.06 h (inactive).
The same measure, in the same setting: in the case of `O=C(O)CN(CCOCCOCCN(CC(=O)O)CC(=O)O)CC(=O)O` it was 0.1 h (inactive); in that of `CC(=O)[C@@]1(O)CC[C@H]2[C@@H]3CCC4=CC(=O)CC[C@]4(C)[C@H]3CC[C@@]21C`, 0.035 h (inactive).
On the same count and under the same terms, then `O=C(O)CP(=O)(O)O`, with 0.02 h (inactive).
Consider `CSc1ccc(C(=O)c2[nH]c(=O)[nH]c2C)cc1`, for which the period change in assay [7] is 0.015 h (inactive).
Take `CCCCCCCCCCCCCCC[C@H](O)[C@@H](N)CO`: in assay [8], the survival is 80 (inactive).
As to `OCCN1CCN(CC/C=C2/c3ccccc3Sc3ccc(C(F)(F)F)cc32)CC1`, the period change in assay [7] was -0.1 h (inactive). Further, the survival in assay [8] was 3.17 (inactive).
Consider `CC1=C(CC(=O)O)c2cc(F)ccc2/C1=C\c1ccc(S(C)(=O)=O)cc1`, for which the period change in assay [7] is 0.07 h (inactive).
Consider `C(=C\c1ccccc1)/CN1CCN(C(c2ccccc2)c2ccccc2)CC1`, for which, in assay [7], the period change was 0.12 h (inactive). Further, the survival in assay [8] was 11.3 (inactive).
`N[C@@H](COP(=O)(O)O)C(=O)O`: in assay [7], the period change was 0.04 h (inactive).
On the same count and under the same terms, in the case of `C[N+](C)(C)CCOC(=O)CCC(=O)OCC[N+](C)(C)C` it was 0.025 h (inactive); in that of `COC(=O)[C@@H](N)Cc1ccc(O)c(O)c1`, 0.105 h (inactive).
Still for that read-out and setting: in the case of `C[C@]12CCC(=O)C=C1CC[C@@H]1[C@@H]2CC[C@@]2(C)[C@H]1CC[C@]2(O)C(=O)CO` it was -0.335 h (inactive); in that of `CCN1CCc2nc(N)oc2CC1`, 0.015 h (inactive).
On to `NC(N)=NCCC[C@H](N)C(=O)O`, for which the period change in assay [7] is -0.2 h (inactive).
Still for that read-out and setting: in the case of `COc1ccc(CCN(C)CCCC(C#N)(c2cc(OC)c(OC)c(OC)c2)C(C)C)cc1OC` (stereo unspecified) it was -0.105 h (inactive).

Usually AC50 stands for the concentration giving half of the maximal activity seen.
